Screening data as filed in PubChem BioAssay.
HSV augment: increases HSV replication in cells; HSV replication augmentation in cells, fold increase; maximum fold increase; 220,000 compounds, 0.005% hits; AID 1956; in the data active means maximum fold increase above about 1.5; inconclusive means no clear call, values can overlap the other calls; tested in PC3 cells
TAG inh: triacylglycerol accumulation inhibition; H9c2 cells, Nile Red lipid (TAG) fluorescence; cells loaded with 200 µM oleic acid; 230,000 compounds, 0.66% hits; AID 651582; inhibition, % at 12.5 µM;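 active means pattern-corrected inhibition of lipid staining of at least 50% with the nuclear-stain viability signal not falling by more than 50%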;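 further: 0% = DMSO wells and 100% = triacsin C control wells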
A1 inh: inhibitors of the anti-apoptotic protein A1, read as caspase activation. MEF A1-2A-BIM cells, Caspase-Glo 3/7 luminescence, 3 h; percent of clofoctol response, vehicle zero. caspase activation, % (test concentration not listed). 330,000 compounds, 0.066% hits;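 active means over half of replicate activation scores above 10%, or exactly half above 10 with the replicate mean above 10; inconclusive means replicate mean below 10 yet half the replicates above 10; inactive means over half of replicates below 10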
Efflux pump mplx: antifungal efflux pump inhibition, Nile Red retention. S. cerevisiae Candida pump triplex. inhibition, % at 10 µM. 330,000 compounds, 0.44% hits;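 active means plate passing quality check with inhibition over a set limit, or well fluorescence over plate mean plus 4 SD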;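 further: Nile Red retained in pooled yeast measured as flow cytometry median fluorescence; 0% = buffer negative control and 100% = Enniatin B positive control; higher means more Nile Red kept so more efflux inhibition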
GC-A act: GC-A (human) enzyme activation; P16066; HEK293 GC-A cells, cGMP TR-FRET, EC30 ANP; 0% at EC30 ANP, 100% saturating ANP; activation, % at 10 µM; 370,000 compounds, 0.14% hits; AID 1671463; in the data active means activation above about 40%
NPR2 activator: GC-B (human) receptor activation; P20594; HEK293-GC-B cells, CNP EC30, cGMP TR-FRET; 0% at EC30 CNP, 100% saturating CNP; activation, % at 10 µM; 370,000 compounds, 0.11% hits; AID 1920062;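 active means activation at 10 µM reaching about 35% in either raw or pattern-adjusted values, limit read from the data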
* marks the source's active call; other numbers are inactive results; i = inactive; ? = inconclusive; . = no result shown. Sampled rows, rich in hits. Any-hit rate of the full collection: about 1%.

SMILES	HSV augment	TAG inh	A1 inh	Efflux pump mplx	GC-A act	NPR2 activator
COc1ccc(NC(=O)CSc2cccc3cccnc23)c(OC)c1	i	.	0.4	0.1	-5.4	-9.1
CCCCOc1ccc(/C=c2\sc3ncnn3c2=O)cc1	i	-3.7	-0.6	0.0	67.2*	-4.7
CCCC[C@H]1C2CC(OC(=O)Nc3ccc(C#N)cc3)C(C2)[C@H]2CCCCN21 (some centres undefined)	.	.	.	.	2.2	1.3
Nn1c(SCC(=O)Nc2cccc3ccccc23)nnc1-c1cc(-c2ccc(Cl)cc2)n[nH]1	.	.	.	.	-19.2	-22.2
O=C(NCCCc1ccccc1)O[C@@H]1CC[C@@]23CCCN2C(=O)CCC[C@H]3C1	.	.	.	.	3.0	4.5
CCCCOC(=O)CSc1nnc(-c2ccc(Cl)cc2Cl)o1	i	.	0.3	0.1	66.8*	4.5
CC1=C(SCc2ccccc2)C(=O)c2ccccc2C1=O	.	-6.6	.	.	2.3	1.7
O=C1C=CC(=Nc2ccc3c(c2)Cc2cc(F)ccc2-3)O1	.	1.2	.	.	33.1	35.3*
CCCCNC(=O)O[C@H]1CC[C@@]23CCCN2C(=O)CCC[C@H]3[C@H]1C	.	.	.	.	1.1	2.3
CCOc1ccc(Nc2nc(N)nc(CCl)n2)cc1	i	71.8*	0.0	0.1	0.3	-4.1
CC(C)c1ccc(C2NC(=S)NC3=C2C(=O)CCC3)cc1 (centres undefined)	i	.	0.3	0.1	50.2*	0.7
CCN(Cc1ccccc1)C(=O)C1CCCN(c2ncccn2)C1 (centres undefined)	.	.	.	.	-0.8	-2.3
O=C(CN1C(=O)NC2(CCCC2)C1=O)Nc1nc(-c2ccc(F)cc2)cs1	i	-9.8	0.6	-0.1	45.2*	7.1
CCOc1cc(N2CCOCC2)c(OCC)cc1NC(=O)Cn1[nH]c(=O)c2ccccc2c1=O	i	42.2	-0.3	-0.1	25.9	35.7*
O=C(CSc1nnc(COc2ccc(Cl)cc2)o1)OC1CCCCC1	i	-26.6	-1.7	0.0	76.1*	17.1
Cc1cc(-c2cccs2)c(C#N)c(=S)[nH]1	i	-4.6	0.0	0.0	40.5*	5.8
C(=C\c1ccco1)/C1=NN(c2ccccc2)C(c2ccco2)C1 (centres undefined)	?	3.0	-0.5	1.4*	.	.
Cc1ccccc1C(=O)N[C@H](C(=O)N1CCC[C@H]1C(=O)NCCc1ccccc1Cl)c1ccccc1	.	.	.	.	-2.0	-9.8
COc1ccc(S[C@]2(C(=O)N3CCN(c4ncccn4)CC3)CC(=O)N[C@@H]2c2ccc(OC)cc2)cc1	.	.	.	.	3.1	2.6
CCCCNC(=O)C[C@H]1C[C@@]2(C(=O)OC)C(=C[C@H](COCc3ccccc3)O[C@@H]2C)N(CCc2ccc(OC)c(OC)c2)C1=O	.	.	.	.	0.4	-1.1
CC1CCN(c2ccc(C(=O)O)cc2NS(=O)(=O)c2ccccc2)CC1	.	.	.	.	3.3	3.5
CC(=O)Nc1ccc2oc(-c3cc(F)c(F)cc3Cl)nc2c1	i	10.2	-5.2	0.0	57.7*	-8.1
CN(Cc1ccccc1)C(=O)OCc1cn(Cc2ccc(F)cc2)nn1	.	.	.	.	0.6	5.4
O=C(CSc1cccc[n+]1[O-])Nc1cc(S(=O)(=O)N2CCOCC2)ccc1N1CCOCC1	i	.	-0.3	0.3	3.8	-0.2
CC1(C)CC(=O)C2=C(C1)NC(Nc1nc3ccccc3o1)=NC2c1ccccn1 (centres undefined)	i	8.7	0.6	0.0	46.0*	1.6
SMILES	HSV augment	TAG inh	A1 inh	Efflux pump mplx	GC-A act	NPR2 activator
CC(=O)Nc1ccc(CNc2ncnc3ccc(-c4c(C)noc4C)cc23)cc1	.	61.8*	-0.9	0.3	30.0	40.6*
O=S(=O)(c1cccs1)N1CN(Cc2ccco2)c2nc3ccccc3nc21	?	9.9	0.0	0.7*	5.2	2.2
CC(=O)Nc1sc2c(c1-c1nc3ccccc3s1)CN(C(C)C)CC2	.	78.3*	0.9	0.0	11.0	8.1
C=CCN1[C@@H](C)COc2cccc(N3CCCC3)c2S1(=O)=O	.	.	.	.	-0.6	-6.5
C=CCN(CC#Cc1ccc(OC)cc1)CC=C	.	.	.	.	3.7	-0.3
Cc1cc2c([nH]c3ccccc32)c(C)n1	.	3.6	-0.3	-0.1	12.4	0.7
C[C@H]1COc2cc(Br)ccc2S(=O)(=O)N1Cc1cn(Cc2ccc(F)cc2)nn1	.	.	.	.	-4.8	-1.9
COc1ccccc1CNC(=O)/C=C/c1ccc(Br)o1	i	51.3*	-0.8	0.2	-4.2	3.5
Cn1c(=O)[nH]c(=O)c2c1nc(NC1CCCC1)n2Cc1ccccc1	.	.	1.2	-0.3	43.8*	31.6
